ALOX12 inh: Primary qHTS assay for inhibitors of human arachidonate 12S-lipoxygenase (ALOX12): Round 2; purified 12hLO, xylenol orange hydroperoxide absorbance; Potency, µM (titrated, usually from 108 µM), without a hit: at the highest dose activity change, negative = inhibition, usual class: inhibitors; 580,000 tested, 1.1% active; Polyunsaturated fatty acid lipoxygenase ALOX12 (Homo sapiens), P18054; further: potency means the concentration at half of the fitted maximal effect
Target sequence (P18054 whole entry, looked up): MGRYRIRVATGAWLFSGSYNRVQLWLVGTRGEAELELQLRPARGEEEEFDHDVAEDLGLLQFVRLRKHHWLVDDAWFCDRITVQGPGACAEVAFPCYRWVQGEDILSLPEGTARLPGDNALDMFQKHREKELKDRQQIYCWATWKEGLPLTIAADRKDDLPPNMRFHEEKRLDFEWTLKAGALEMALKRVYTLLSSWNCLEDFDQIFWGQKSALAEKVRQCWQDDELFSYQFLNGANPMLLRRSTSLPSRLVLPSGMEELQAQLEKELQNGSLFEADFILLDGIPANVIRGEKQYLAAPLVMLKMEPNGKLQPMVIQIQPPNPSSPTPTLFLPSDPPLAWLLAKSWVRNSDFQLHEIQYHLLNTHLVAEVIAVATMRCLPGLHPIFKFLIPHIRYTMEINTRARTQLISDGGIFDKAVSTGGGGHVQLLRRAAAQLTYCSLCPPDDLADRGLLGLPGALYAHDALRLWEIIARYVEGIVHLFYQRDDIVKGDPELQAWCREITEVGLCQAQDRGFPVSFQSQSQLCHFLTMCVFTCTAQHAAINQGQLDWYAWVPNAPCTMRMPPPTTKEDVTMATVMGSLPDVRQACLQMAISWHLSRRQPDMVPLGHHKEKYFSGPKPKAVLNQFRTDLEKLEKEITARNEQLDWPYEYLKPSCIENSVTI
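Purified human 12hLO at 150 nM in 25 mM Hepes, 0.01% Triton X-100, pH 7.0, preincubated 15 min at room temperature with compound. Reaction started with 40 uM arachidonic acid, 30 min at room temperature. Hydroperoxide measured by Fe-xylenol orange, 573/405 nm absorbance ratio.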
HT1080 IDH1KD tx: qHTS for induction of synthetic lethality in tumor cells producing 2HG: qHTS for the HT-1080-IDH1KD cell line; HT-1080 IDH1 knockdown viability, ATP luminescence, 48 h; Potency, µM (doses to about 46.1 µM), for the others: top-dose activity, negative = toxicity, hits mostly cytotoxic; 360,000 tested, 2% active;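 further: potency means the concentration at half of the fitted maximal effect; 0% = DMSO wells and -100% = cell-free medium wells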
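Luminescent ATP read-out (CellTiter-Glo, 10 min at room temperature) after 48 h compound exposure at 37 °C gave viability of IDH1-knockdown HT-1080 cells. Activity was normalised to DMSO and cell-free wells, then fitted as concentration-response curves.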
IL1B secr inh: qHTS for Inhibitors of Inflammasome Signaling: IL-1-beta AlphaLISA Primary Screen. THP-1 LPS/ATP IL-1B secretion, AlphaLISA, 16 h; stronger effect = lower value. activity change, % at 57.5 µM. 360,000 tested, 4.7% active; in the data active means activity change below about -50%; inconclusive means mostly about -30% to -49%
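THP-1 cells pretreated 1 hr with compounds (up to 57.5 uM final), then stimulated with LPS (250 ng/mL final) plus ATP (1.25 mM final); secreted IL-1B measured by AlphaLISA after 16 hr, decreased signal indicating inhibition.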
DT40 TDP1 no CPT: qHTS for Inhibitors of human tyrosyl-DNA phosphodiesterase 1 (TDP1): qHTS in cells in absence of CPT | DT40 Tdp1-/- hTDP1 cells, no CPT, ATP luminescence, 48 h | Potency, µM (highest dose often 46.2 µM), without a hit: top-dose activity change, negative = growth inhibition, usual class: inhibitors | 420,000 tested, 15% active; further: potency means the concentration at half of the fitted maximal effect; nearly all actives have a fitted effect of over 55% in size
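DT40 Tdp1-/-;hTDP1 cells, no CPT (DMSO vehicle only), 400 cells/well; compounds pin-transferred; ≥48 hr, 37 °C; CellTiter-Glo 30 min RT dark, luminescence read.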
HT1080NT lethal: qHTS for induction of synthetic lethality in tumor cells producing 2HG: qHTS for the HT-1080-NT fibrosarcoma cell line; 360,000 tested, 1.6% active; AID 686970, 2013; Potency, µM (titrated, usually from 46.1 µM), for inactives: top-dose activity, negative = less viability, hits mostly cytotoxic; HT-1080-NT fibrosarcoma viability, CellTiter-Glo ATP luminescence, 48 h;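 further: NT is the 2HG producing partner of a matched IDH1 knockdown line; potency means the concentration at half of the fitted maximal effect; 0% = DMSO-treated cells and -100% = media-only wells without cells; nearly all actives have a fitted effect of over 55% in size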
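Toxicity toward the 2HG-producing NT line was scored as %Activity, normalised to DMSO and no-cell wells, from CellTiter-Glo luminescence after 48 hours' treatment.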
DT40 TDP1 CPT: qHTS for Inhibitors of human tyrosyl-DNA phosphodiesterase 1 (TDP1): qHTS in cells in presence of CPT | chicken DT40 Tdp1-/-;hTDP1 cells + 20 nM CPT, ATP luminescence, 48 h | Potency, µM (top dose mostly 46.2 µM), for inactives: at the highest dose activity change, negative = growth inhibition, usual class: inhibitors | 420,000 tested, 12% active | AID 686979, 2013; further: potency means the concentration at half of the fitted maximal effect; nearly all actives have a fitted effect of over 55% in size
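Chicken DT40 Tdp1-/- cells stably complemented with human TDP1 were seeded at 400 cells/well in medium containing 20 nM camptothecin, exposed to pin-transferred compounds, and grown at 37 °C for at least 48 hr. Viability was read as ATP luminescence.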
Numbers without * were called inactive; u = inconclusive; x = no result shown; [ ] = remark or other dose. The sample as a whole holds a higher share of hits than the screen did. Unless noted, the call rests on the fitted dose curve; in most records, active means well fitted curve in the direction sought with a large enough effect; inconclusive means small, poorly fitted or top-dose-only effect, or another doubt; inactive means no such curve, though single readings can be large; an effect the other way counts as inactive or inconclusive. Unless noted, on the % scale 0 is the no-effect control and ±100 the full control effect.

SMILES	ALOX12 inh	HT1080 IDH1KD tx	IL1B secr inh	DT40 TDP1 no CPT	HT1080NT lethal	DT40 TDP1 CPT
CCC(=O)[C@@H](C)[C@@H](O)[C@H](C)C[C@@H](C)C1OC(=O)C[C@@]2(O)CC=C(C)C(O2)C(C)=CCCC[C@H](O[C@H]2C[C@@H](OC(N)=O)[C@H](O)[C@@H](C)O2)C=C[C@H](C)C[C@H]1C (stereo partly drawn)	13.4%	20.6µM*	-21.5	0.517µM*	11.6µM*	0.461µM*
OCCN1C2CCC1CC(O)(c1ccc(F)cc1)C2 (stereo not drawn)	-3.5%	-3.2%	-8.1	-4.3%	-2.1%	1.2%
COc1ccc(Nc2cc(C)c3cc(NC(=O)c4ccccc4Cl)ccc3n2)cc1	-15.6%	x	x	9.2µM*	x	20.6µM*
C[C@]12N[C@@H](Cc3ccccc31)c1ccccc12	271.5%	x	x	-14.4%	x	-1.4%
CCOC(=O)C1(CCc2ccccc2)CCN(Cc2ccc(NC(C)=O)cc2)CC1	u	-3.7%	-6.5	u	-1.6%	u
CCC(CC)c1cc([C@H]2CN3CC[C@H]2C[C@@H]3CNC2CCN(C(C)=O)CC2)nc(-c2ccncc2)n1	96.6%	x	x	x	x	x
CCOC(=O)C1(CCc2ccccc2)CCN(Cc2ccc3c(c2)OCCO3)CC1	-5.7%	16.4µM*	8.2	25.9µM*	23.1µM*	u
NP(=O)(Oc1ccccc1)c1ccccc1 (stereo not drawn)	-10.8%	u	20.6	-4.4%	9.7%	8.1%
Cc1ccc(NP(=O)(Nc2ccc(C)cc2)Oc2ccccc2)cc1	u	u	-71.5*	u	-14.7%	4.9%
Cn1nc(-c2ccc3ccccc3c2)cc1[C@H]1CN2CC[C@H]1C[C@@H]2CNC(=O)c1ccco1	23.8%	x	x	x	x	x
COc1ccccc1N1CCN(C(=O)[C@H]2CN3CCC2C[C@@H]3Cn2cc(C(C)(C)O)nn2)CC1 (stereo partly drawn)	17.1%	x	x	x	x	x
O=c1n(Cl)c(=O)n(Cl)c(=O)n1Cl	x	x	x	3.4%	x	7.1%
CC(C)(C)CN1CCCC2(CC(c3cccnc3)=NO2)C1 (stereo not drawn)	3.2%[12.5 µM]	x	x	x	x	x
O=C(NC[C@H]1C[C@@H]2CCN1C[C@@H]2CN1CCSCC1)c1ccccc1	41.7%[176 µM]	x	x	x	x	x
COC(=O)C1=C(c2ccc(-c3ccccc3)c(F)c2)C[C@@H]2CC[C@H]1N2C(=O)NCc1ccco1	-14.1%	-10.7%	-16.0	6.51µM*	-23.7%	7.31µM*
COc1ccc(CN2CCN(C(=O)COc3ccccc3)CC2)c(OC)c1	u	x	x	u	x	-25.2%
CN(Cc1ccccc1)C1CCCN(C(=O)COc2ccccc2Cl)C1 (stereo not drawn)	-0.6%	-1.6%	-8.4	16.4µM*	-7.6%	u
C#C[C@]1(O)CC[C@H]2[C@@H]3CCC4=CC(=O)CCC4=C3C=C[C@@]21CC	u	x	x	9.44µM*	x	13.3µM*
COc1ccccc1CNCCc1cccc(Cl)c1	-21.8%	-25.4%	x	14.6µM*	-20.6%	18.4µM*
O=C1CSC(c2c(F)cccc2Cl)c2cn[nH]c2N1 (stereo not drawn)	9.3%	x	x	x	x	x
CC(CCN1CC1)=NNC(=O)Nc1cccc2ccccc12	12.7%	3.4%	0.0	8.2µM*	5.2%	7.31µM*
COc1ccccc1CNCCc1ccc(F)cc1	u	-22.2%	0.0	-20.9%	-20.8%	u
C=CCc1cc(OC)c2c(c1)OCO2	-15.0%	13.7%	11.1	-0.5%	6.4%	-2.3%
